Data: PubChem BioAssay
Active and inactive are the calls of the source. Unless noted, the rule behind the calls is not given here.

Key:
[1] = A549 cell viability effects, profiling panel, calcein-AM fluorescence, 48 h, basal (AID 1162); details: higher = more signal; note: test concentration not given here
[2] = adipocyte viability effects, profiling panel, cell-based, 3T3-L1 adipocytes, calcein-AM fluorescence, 48 h, basal (AID 1163); details: 3T3-L1 adipocytes viability, higher = more signal; note: test concentration not given here
[3] = HepG2 cell viability effects, profiling panel, calcein-AM fluorescence, 48 h, basal (AID 1164); details: higher = more signal; note: test concentration not given here
[4] = MM1S cell viability effects, profiling panel, calcein-AM fluorescence, 48 h, basal (AID 1165); details: higher = more signal;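 note: viability of MM1S multiple myeloma cells under basal unstimulated conditions; test concentration not given here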
[5] = basal RPMI8226 viability, no added stimulus, profiling panel, cell-based, calcein-AM fluorescence, 48 h, PK04 Diversity Set (AID 1166); details: RPMI8226 myeloma viability, higher = more signal;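 note: cells grown under basal conditions without added stimulus; test concentration not given here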
[6] = basal HepG2 mitochondrial membrane potential changes, profiling panel, cell-based, JC-1 fluorescence, 24 h, 100 nL compound (AID 1167); details: higher = more signal; note: test concentration not given here
[7] = basal 3T3-L1 adipocyte mitochondrial potential changes, profiling panel, cell-based, JC-1 fluorescence, 3T3-L1 adipocytes, 24 h, 100 nL compound (AID 1168); details: JC-1 mitochondrial fluorescence, higher = more signal, called active from +8 up or from −8 down; note: test concentration not given here
[8] = basal RPMI8226 mitochondrial membrane potential changes, profiling panel, cell-based, JC-1 fluorescence, 24 h, 100 nL compound (AID 1169); details: RPMI8226 myeloma, JC-1 mitochondrial potential fluorescence, higher = more signal; note: test concentration not given here
[9] = basal MM1S mitochondrial membrane potential changes, profiling panel, cell-based, JC-1 fluorescence, 24 h, 100 nL compound (AID 1170); details: higher = more signal; note: test concentration not given here
[10] = A549 lung cancer cell viability effects, profiling panel, resazurin fluorescence, 24 h, PK04 Diversity Set (AID 1171); details: higher = more signal, called active from +8 up or from −8 down; note: test concentration not given here
[11] = HepG2 liver cancer cell viability effects, profiling panel, resazurin fluorescence, 24 h, PK04 Diversity Set (AID 1172); details: higher = more signal; note: test concentration not given here
[12] = basal S. cerevisiae growth modulation, no modifier, primary screen, OD600, strain BY4716, 24 h, basal condition (AID 1173); details: OD600, 24 h, higher = more signal, called active from +8 up or from −8 down
[13] = MM1S myeloma cell viability, profiling panel, resazurin fluorescence, basal, 24 h, PK04 Diversity Set (AID 1174); details: higher = more signal, called active from +8 up or from −8 down;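 note: MM1S multiple myeloma cell line; test concentration not given here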
[14] = target: Dihydroorotate dehydrogenase (quinone), mitochondrial (Plasmodium falciparum (isolate 3D7)) (UniProt Q08210); assay: PfDHODH enzyme inhibitors, primary screen, biochemical, C-terminal His tag, absorbance 600 nm (AID 1175); details: DCIP absorbance 600 nm, higher = more signal, called active from +8 up or from −8 down;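 note: recombinant parasite enzyme with a five histidine tag at its C terminus; test concentration not given here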
[15] = P. aeruginosa biofilm formation inhibitors, primary screen, strain PAO1, LB-PBS medium, absorbance 600 nm (AID 1176); note: test concentration not given here; details: P. aeruginosa PAO1 growth/biofilm, A600, 12 h; higher = more signal
[16] = S. cerevisiae RM11-1a growth modifiers, primary screen, strain RM11-1a, OD600, basal, 24 h (AID 1177); details: OD600, 24 h, higher = more signal, called active from +8 up or from −8 down;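 note: cultures grown under basal conditions with no added stressor; test concentration not given here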
[17] = E. coli acrAB mutant growth effects, primary screen, E. coli filamentation inducers, strain DRC39, OD650, 24 h (AID 1178); details: higher = more signal, called active from +8 up or from −8 down;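 note: growth measured as culture turbidity by optical density at 650 nm; test concentration not given here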
[18] = E. coli acrAB mutant growth effects, primary screen, E. coli filamentation inducers, strain DRC39, OD650, 48 h (AID 1179);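 note: screen aims at cell division blockers that make cells filament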; details: E. coli DRC39 delta-acrAB growth, higher = more signal, called active from +8 up or from −8 down
[19] = RPMI8226 myeloma cell viability, profiling panel, resazurin fluorescence, basal, 24 h, PK04 Diversity Set (AID 1180); details: higher = more signal;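 note: RPMI8826 multiple myeloma cell line at 5000 cells per well; test concentration not given here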
[20] = target: E3 ubiquitin-protein ligase XIAP (Homo sapiens) (UniProt P98170); assay: XIAP binders, primary screen, biophysical, small-molecule microarray, fluorescence 635 nm (AID 1181); details: small-molecule microarray binding, higher = more signal;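 note: score merges 667 nm emission and signal to noise over triplicate slides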
Chain of E3 ubiquitin-protein ligase XIAP (Homo sapiens) (P98170 whole entry, looked up): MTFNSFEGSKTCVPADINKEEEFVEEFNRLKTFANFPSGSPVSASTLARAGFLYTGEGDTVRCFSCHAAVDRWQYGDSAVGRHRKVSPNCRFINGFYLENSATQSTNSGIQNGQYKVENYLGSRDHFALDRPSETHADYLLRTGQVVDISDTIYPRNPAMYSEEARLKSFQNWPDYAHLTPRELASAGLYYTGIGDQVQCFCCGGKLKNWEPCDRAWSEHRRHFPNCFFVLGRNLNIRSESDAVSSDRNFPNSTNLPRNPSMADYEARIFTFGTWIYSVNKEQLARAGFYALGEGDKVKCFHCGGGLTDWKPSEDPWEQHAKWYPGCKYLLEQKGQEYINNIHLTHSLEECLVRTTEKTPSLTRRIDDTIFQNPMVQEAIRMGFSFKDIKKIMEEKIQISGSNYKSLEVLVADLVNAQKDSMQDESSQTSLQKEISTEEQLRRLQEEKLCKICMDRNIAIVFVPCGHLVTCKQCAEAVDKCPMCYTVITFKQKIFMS

Chain of Dihydroorotate dehydrogenase (quinone), mitochondrial (Plasmodium falciparum (isolate 3D7)) (Q08210 whole entry, looked up): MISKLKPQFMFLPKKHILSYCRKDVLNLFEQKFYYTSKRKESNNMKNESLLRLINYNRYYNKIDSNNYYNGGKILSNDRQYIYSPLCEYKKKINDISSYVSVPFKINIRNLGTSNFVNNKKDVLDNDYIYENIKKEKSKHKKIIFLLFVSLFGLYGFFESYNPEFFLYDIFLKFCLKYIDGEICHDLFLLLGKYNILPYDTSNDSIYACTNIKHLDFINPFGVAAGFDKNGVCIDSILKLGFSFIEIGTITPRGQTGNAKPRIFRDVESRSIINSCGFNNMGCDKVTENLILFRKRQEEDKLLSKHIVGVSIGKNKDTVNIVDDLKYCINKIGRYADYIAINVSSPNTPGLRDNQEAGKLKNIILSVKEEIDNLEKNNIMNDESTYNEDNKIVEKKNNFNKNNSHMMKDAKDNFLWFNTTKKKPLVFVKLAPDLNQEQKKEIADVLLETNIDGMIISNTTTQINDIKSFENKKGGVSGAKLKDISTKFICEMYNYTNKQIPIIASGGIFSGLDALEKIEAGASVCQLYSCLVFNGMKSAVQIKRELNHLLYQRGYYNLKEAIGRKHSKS

Compound | z-score [1] | z-score [2] | z-score [3] | z-score [4] | z-score [5] | z-score [6] | z-score [7] | z-score [8] | z-score [9] | z-score [10] | z-score [11] | z-score [12] | z-score [13] | composite z-score [14] | z-score [15] | z-score [16] | z-score [17] | z-score [18] | z-score [19] | composite z-score [20]
C=CCC(OC(C)=O)[C@@H]1[C@@H](N(Cc2cc3ccccc3o2)C(=O)Cc2ccc(OC)cc2)c2cc(OCCCO)ccc2N1C(=O)c1ccc(-c2ccccc2)cc1 (stereo not given in full) | 0.328 | 1.05 | 0.228 | -0.841 | -1.82 | 3.42 | 0.182 (inactive) | -0.392 | 0.415 | -0.451 (inactive) | -0.877 | -0.464 (inactive) | 1.05 (inactive) | 0.849 (inactive) | -0.558 (inactive) | 0.275 (inactive) | 0.66 (inactive) | 0.16 (inactive) | 0.337 | -0.0575
COC(=O)[C@@]1(Cc2ccc(OC)cc2)[C@H]2c3cc(C(=O)N4CCCC4)n(CCc4ccc(O)c(OC)c4)c3C[C@H]2CN1C(=O)c1ccccc1 | -1.47 | 0.0048 | -0.0475 | -1.03 | -0.254 | -0.851 | -0.867 (inactive) | -0.167 | -0.563 | 1.05 (inactive) | -0.21 | 0.768 (inactive) | -0.427 (inactive) | -0.474 (inactive) | 0.467 (inactive) | 0.279 (inactive) | -0.744 (inactive) | -0.939 (inactive) | -0.125 | 0.659
COC(=O)[C@@]1(Cc2ccccc2)[C@H]2c3cc(C(=O)N(C)C)n(Cc4ccccn4)c3C[C@H]2CN1C(=O)c1ccccc1 | -1.43 | -0.125 | -0.468 | -1 | -1.71 | 0.428 | -0.698 (inactive) | 0.00235 | -0.135 | -0.712 (inactive) | -0.802 | 1.6 (inactive) | -1.33 (inactive) | 0.611 (inactive) | 0.964 (inactive) | 0.781 (inactive) | -1.19 (inactive) | -0.507 (inactive) | -1.26 | 0.124
C[N+](C)(C)CCCC[C@@H]1NC(=O)[C@@H]2C[C@H](C(=O)O)[C@H](c3cccc(OCCO)c3)N2C1=O | 1.58 | 0.185 | 0.403 | 0.305 | 0.367 | 2.43 | 0.204 (inactive) | 0.423 | 0.17 | 1.13 (inactive) | 0.72 | -0.219 (inactive) | 0.838 (inactive) | 0.284 (inactive) | -0.351 (inactive) | -0.126 (inactive) | 1.13 (inactive) | 1.36 (inactive) | 0.826 | -0.131
CC(C)C[C@@H]1NC(=O)[C@@H]2C[C@H](C(=O)NCCCC[N+](C)(C)C)[C@H](c3cccc(OCCO)c3)N2C1=O | -0.316 | -0.0337 | -0.75 | -1.3 | -0.122 | -1.16 | -0.915 (inactive) | 0.789 | -0.132 | -0.331 (inactive) | -3.45 | 1.45 (inactive) | -0.986 (inactive) | -29 (active) | 1.3 (inactive) | 0.958 (inactive) | -0.234 (inactive) | -0.667 (inactive) | -1.16 | -0.127
COC(=O)C(CC#Cc1ccc2c(c1)[C@]1(C(=O)N2)[C@H](c2ccc(O)cc2)N2[C@H](c3ccccc3)[C@H](c3ccccc3)OC(=O)[C@H]2[C@@H]1C(N)=O)C(=O)OC | 1.43 | -0.0866 | 0.188 | 0.244 | 0.728 | 1.44 | 0.673 (inactive) | -0.846 | -0.0448 | 1.42 (inactive) | 1.09 | -0.773 (inactive) | 0.455 (inactive) | 0.133 (inactive) | 1.28 (inactive) | -0.864 (inactive) | 1.68 (inactive) | 2.08 (inactive) | 1.1 | 0.153
CCCCC(CC)C(O)C1C=CC2C(=O)NC(=O)C2N1Nc1ccccn1 (stereo not given) | 0.373 | -0.131 | 1.12 | -0.11 | 0.581 | 0.0822 | -0.506 (inactive) | 0.713 | -0.792 | -0.858 (inactive) | -1.39 | 0.332 (inactive) | -1.51 (inactive) | 0.56 (inactive) | 1.2 (inactive) | 0.852 (inactive) | -0.486 (inactive) | -0.112 (inactive) | -0.675 | 0.24
CCN(CC)c1ccc(N2CC=CC34O[C@@H]5/C=C\CCCOC(=O)C5[C@H]3C(=O)N(CCCCCO)[C@@H]4C2=O)cc1 (stereo not given in full) | 0.147 | 0.184 | 0.481 | -0.459 | -0.711 | -0.589 | -0.267 (inactive) | 0.0223 | 0.515 | 0.0257 (inactive) | -0.162 | -0.606 (inactive) | 0.361 (inactive) | -0.706 (inactive) | -0.553 (inactive) | -0.27 (inactive) | -0.388 (inactive) | -0.241 (inactive) | 0.681 | -0.0264
C=CCN1C(=O)[C@@]2(O[C@@H](CCn3cc([C@H](O)c4ccccc4)nn3)[C@H]([Si](C)(C)c3ccc(OC)cc3)[C@H]2C)c2cc(NC(=O)c3ccc(OC)cc3)ccc21 | -0.219 | -0.143 | -0.671 | -1.84 | -1.69 | -0.117 | -1.06 (inactive) | -0.991 | -0.641 | -2.43 (inactive) | -1.55 | 0.336 (inactive) | -2.19 (inactive) | 0.874 (inactive) | 0.389 (inactive) | 2.42 (inactive) | 0.628 (inactive) | 0.146 (inactive) | -2.35 | 0.176
